Assay outcomes: PubChem BioAssay, several laboratories
In the library only some 1.3% were active in any assay of this set; here they are far more common.
SDO1 yeast rescue – sdo1-depleted yeast growth rescue; S. cerevisiae sdo1-depleted JHY4D growth rescue, OD600 30 h; active compounds read high; pdr5 snq2 efflux-pump mutant strain; z-score at 10 µM; 0.21% of 140,000 active;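 active = z-score above 3 at both the 24 hr and the 30 hr optical density reads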;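 also: z-score against mean and SD of all compound wells on the same plate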
Mac1 fbg inh – blocks human CD11b/CD18 adhesion to fibrinogen; P05107+P11215; K562 CD11b/CD18 adhesion to fibrinogen, ATPlite luminescence; Mn2+ added to activate the integrin; inhibition, % at 10 µM; 0.54% of 93,000 active; AID 1497;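 active = primary inhibition of 50% or more at 10 µM, then 40% or more on retest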
Target sequence (P05107 whole entry, looked up, other chains not shown): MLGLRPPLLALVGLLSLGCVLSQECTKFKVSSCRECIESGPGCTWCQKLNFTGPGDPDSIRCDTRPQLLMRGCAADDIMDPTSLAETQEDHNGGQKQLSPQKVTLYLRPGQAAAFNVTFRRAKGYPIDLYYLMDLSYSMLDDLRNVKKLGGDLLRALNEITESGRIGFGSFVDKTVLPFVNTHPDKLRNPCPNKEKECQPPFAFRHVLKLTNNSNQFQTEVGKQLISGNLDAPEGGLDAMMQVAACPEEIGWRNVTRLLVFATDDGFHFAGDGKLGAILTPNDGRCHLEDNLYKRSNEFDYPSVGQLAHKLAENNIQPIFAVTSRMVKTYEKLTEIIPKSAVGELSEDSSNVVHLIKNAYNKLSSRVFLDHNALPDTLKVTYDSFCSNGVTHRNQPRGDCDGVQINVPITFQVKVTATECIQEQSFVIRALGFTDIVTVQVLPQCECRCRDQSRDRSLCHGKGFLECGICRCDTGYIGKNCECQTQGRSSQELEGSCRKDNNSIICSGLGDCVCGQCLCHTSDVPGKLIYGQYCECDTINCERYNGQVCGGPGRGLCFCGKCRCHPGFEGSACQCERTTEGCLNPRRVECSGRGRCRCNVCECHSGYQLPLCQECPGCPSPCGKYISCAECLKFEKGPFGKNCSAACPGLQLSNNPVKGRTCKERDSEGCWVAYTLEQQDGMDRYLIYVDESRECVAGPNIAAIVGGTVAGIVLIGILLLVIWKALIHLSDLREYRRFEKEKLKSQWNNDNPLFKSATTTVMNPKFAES
Phagocyt inh – inhibitors of macrophage phagocytosis; J774A.1 macrophage IgG-bead phagocytosis, imaging; 0.07% of 110,000 active; inhibition, % at 5 µM; AID 1029;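 active = inhibition above the mean of the plate negative controls plus 5 SD, cut at about 13% in these data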;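 also: phagocytic index as fraction of beads internalized from green versus red external bead signal; plate controls were DMSO negative control for no effect and cytochalasin-D positive control for full effect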
MRP-1 activ – activates MRP-1. 0.61% of 140,000 active. H69AR cells + doxorubicin, viability rescue, CellTiter-Glo. viability increase, % at 10 µM;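 active = viability gain under doxorubicin at or above a set limit, the compound median plus 3 SD, cut at about 4.7% in these data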;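 also: MRP-1 overexpressing cells given doxorubicin 25 µM after compound pretreatment; 18-22 h compound pretreatment then 72 h with doxorubicin before readout; 0% = doxorubicin-only wells and 100% = vehicle-treated cells without doxorubicin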
MRP resist rev – compounds reversing MRP-mediated drug resistance; differential viability (reversal), % at 10 µM; H69AR cells + 2 uM doxorubicin, CellTiter-Glo, 72 h; 0.04% of 85,000 active;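 active = viability drop by adding the cancer drug above about 55%, with treated viability meeting a 40% cutoff, limit read from the data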;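 also: viability without doxorubicin minus viability with 2 µM doxorubicin for each compound; larger differential means the compound sensitizes cells more to doxorubicin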
CD11b adhes enh – enhancers of human CD11b/CD18 binding to fibrinogen; K562 CD11b/CD18 adhesion to fibrinogen, ATPlite luminescence; activation, % at 10 µM; 0.07% of 93,000 active; P05107+P11215; AID 1499;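 active = 10 µM primary screen giving 50% or more activity, confirmed by 40% or more on retest at that dose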
SDO1 rescue DR – confirmation of growth rescue in SDO1-depleted yeast, bone marrow failure | shares compounds with SDO1 yeast rescue | S. cerevisiae JHY4D (SDO1-depleted) growth rescue, OD600, 30 h; active compounds read high; efflux-deficient strain, SNQ2 and PDR5 mutated | OD recovery (concentration not given with the values) | 44% of 440 active | AID 949;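 active = yeast growth recovered at 30 hours, either rising with dose fitted slope above 0.001 or with average optical density gain above 0.07, some results past the limit were not filed as active; inactive = growth falling with dose or no effect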;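 also: gain in OD600 from 0 h to 30 h averaged across all seven doses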
The depositor's hits bear a star; / = no result shown; ! = not confirmed by another sample.

SMILES	SDO1 yeast rescue	Mac1 fbg inh	Phagocyt inh	MRP-1 activ	MRP resist rev	CD11b adhes enh	SDO1 rescue DR
Cc1ccccc1N1CCN(C(=O)CN2C(=O)c3ccccc3C2=O)CC1	7.38*	-6.8	-2.0	0.6	10.9	-4.8	0.0753*
COc1cc2c(cc1NC(=O)c1cccc([N+](=O)[O-])c1)oc1ccccc12	3.01*	-13.6	0.3	-1.7	/	2.6	0.0401
COc1ccc(NC(=O)CSc2nc(N3CCCCC3)nc(N3CCCCC3)n2)cc1	1.12	/	/	-3.0	15.1	/	0.0844*
Cc1cc2cc3c(cc2nc1SCC(=O)OC(C)C)OCCO3	3.14*	-0.6	-0.3	-3.8	/	-3.9	0.0418
Cc1ccc(-c2noc(CCC(=O)NCCN3CCOCC3)n2)cc1	2.36	-7.3	4.0	-1.9	7.7	-0.8	0.0742*
CCOC(=O)c1nsnc1NCCSC(=N)N	6.18*	/	-1.8	-0.9	/	/	0.0942*
COc1ccc(C(=O)NC(Nc2ccccc2)C(Cl)(Cl)Cl)cc1 (configuration not stated)	-1.45	/	/	-2.1	/	/	/
O=C(C1=C(O)C(=O)N(CCc2ccccc2)C1c1cccnc1)c1ccco1 (configuration not stated)	-0.95	-1.8	0.1	-0.7	-10.6	5.1	/
O=C(N1CCN(c2ccccc2)CC1)C(F)(F)C(F)F	0.12	-1.1	-0.7	1.5	3.2	-2.0	/
CC(C(=O)NC1CCCC1)N(C(=O)c1snc(C(N)=O)c1N)c1ccc2c(c1)OCCO2 (configuration not stated)	14.4*	-12.6	-3.5	-4.2	-17.6	2.3	0.0803*
O=C1CCCc2nn(-c3ccccc3)c(-c3ccncc3)c21	0.24	-1.4	-0.8	-3.6	-11.9	-3.3	/
COc1cc(NC(=S)NC(=O)c2ccccc2F)ccc1NC(=O)c1ccco1	2.25	/	-2.4	-2.6	/	/	0.07
Cn1nc(OC(=O)Nc2ccccc2)cc1C(F)(F)F	3.29*!	-1.5	-3.1	-1.8	5.5	-3.9	0.0766*
Cc1ccc(NC(=O)NCCCc2ccccc2)cc1	-0.74	8.0	-0.1	-0.1	/	-1.3	/
CCCCC(=O)Nc1cc(NC(=O)CC)ccc1Cl	3.4*	-8.7	-2.1	-0.6	6.2	-5.6	0.0451
Cc1nn(-c2ccccc2)c(C)c1NC(=O)c1cccs1	3.28*	-1.5	1.1	-1.0	4.7	-3.8	0.0648*
COc1ccc(-c2nnn(CC(=O)N(Cc3ccccc3Cl)C(C(=O)NCC3CCCO3)c3ccco3)n2)cc1OC (configuration not stated)	0.38	-13.1	-0.8	0.1	/	3.4	/
Cn1nc(OC(=O)Nc2cccc(Cl)c2)cc1C(F)(F)F	-1.05	-21.4	-0.1	1.2	-0.8	-3.0	/
O=C(Cc1ccccc1)Nn1c(-c2ccccc2)nc2ccccc2c1=O	-0.02	/	/	-0.4	/	/	/
CCCCNS(=O)(=O)c1ccc2nc(SCC(=O)c3ccccc3OC)[nH]c2c1	-0.23	36.7	-0.2	0.8	6.5	-6.8	/
Cc1ccc(-c2noc(CCC(=O)NCCN3CCc4ccccc4C3)n2)cc1	0.13	4.4	-2.1	-3.4	/	-4.5	/
O=C(C(c1ccccc1)c1ccccc1)N(Cc1ccco1)C1CCS(=O)(=O)C1 (configuration not stated)	15.8*	-13.4	-1.5	-3.7	15.7	1.7	0.0889*
Cc1cc2cc(C)c3nnc(SCC(=O)N4CCc5ccccc54)n3c2cc1C	0.86	/	/	-1.9	/	/	/
C=C(C)COc1ccc(-c2nc(N)ncc2Oc2ccc(OC)cc2)c(O)c1	3.48*	-8.3	-0.6	0.1	2.0	-4.0	0.0355
COc1ccc(NC(=O)CSc2nccc(C)n2)cc1	1.86	-10.6	-0.9	-1.6	-4.5	-1.6	0.0364
SMILES	SDO1 yeast rescue	Mac1 fbg inh	Phagocyt inh	MRP-1 activ	MRP resist rev	CD11b adhes enh	SDO1 rescue DR
COc1ccccc1S(=O)(=O)Cc1ccc(C(=O)N2CCN(c3ccccc3)CC2)o1	0.29	15.9	-3.2	-1.3	-1.2	-3.1	/
COc1ccccc1C(=O)COC(=O)c1ccccc1OCC(=O)Nc1ccc(SC(F)F)cc1	-0.81	/	-3.0	-1.5	/	/	/
O=C(C1CCCCC1)N(Cc1ccccc1)c1ccccn1	10.6*	-10.2	-0.5	-1.5	6.0	-2.0	0.0783*
Cc1cc(C)nc(NC(=O)/C=C/c2ccc3c(c2)OCO3)c1	0.39	/	3.6	-1.9	/	/	/
Cc1ccc(C)c(N2CCN(C(=O)CN3C(=O)c4ccccc4C3=O)CC2)c1	-0.82	-10.1	-1.8	-2.2	-3.5	-4.7	/
COc1ccccc1NC(=O)COC(=O)c1ccccc1OCC(=O)Nc1ccc(SC(F)F)cc1	1.32	/	0.0	1.6	/	/	0.0728*
Cc1ccc(Cn2nc(C)c(NC(=O)c3nn(C)cc3Cl)c2C)cc1	0.79	/	/	-1.2	-24.3	/	/
O=C(N1CCN(c2ccccc2)CC1)C(F)(F)C(F)(F)F	3.42*	-4.6	0.2	0.2	-7.9	-2.0	0.042
O=C(C1CCCCC1)N1CCN(C(=O)C2CCCCC2)CC1	10.8*	-3.9	1.9	-2.2	5.3	-3.4	0.0412
COc1ccccc1N(C(=O)c1snc(C(N)=O)c1N)C(C(=O)NC1CCCC1)c1ccco1 (configuration not stated)	-1.03	0.0	-0.2	-1.1	-1.9	2.4	/
CCOC(=O)[C@@H]1C(c2c(OC)cc(OC)cc2OC)=NO[C@@H]1C(=O)OCC	5.96*	/	-1.0	-0.8	/	/	0.0709*
CCCCN(C)C(=O)c1cc2cc3ccc(OC)cc3nc2s1	15.7*	15.7	2.2	-2.5	-15.2	-4.5	0.0758*
CCOc1ccc(C(=O)C[n+]2ccccc2C)cc1	1.13	-5.1	-11.5	1.6	/	9.1	/
COc1ccccc1OCc1ccc(C(=O)NCCN(C)C)o1	2.69	/	/	-1.7	4.4	/	0.0968*
Cc1cnc(C(=O)OCC(=O)N2c3ccccc3NC(=O)C2(C)C)cn1	1.11	-18.4	-3.8	0.0	5.3	-0.9	/
Cc1ccc(S(=O)(=O)C2(C(=O)N3CCCCC3C)CC2)cc1 (configuration not stated)	0.35	-24.2	-0.7	-0.1	-7.7	5.0	/
Cc1cccc(C)c1NC(=S)N1CCC(N(C)CC2CCCO2)CC1 (configuration not stated)	0.62	-0.2	-2.2	-2.3	9.7	1.2	/
CC1Cc2ccccc2N1CC(=O)NCc1ccc2c(c1)OCO2 (configuration not stated)	-0.44	-1.9	-7.8	-1.6	/	3.5	/
CCCCNS(=O)(=O)c1ccc2nc(SCC(=O)Nc3ccccc3Cl)[nH]c2c1	2.24	47.3	-4.8	-1.0	/	-4.7	0.109*
O=C(Nc1ccc2c(c1)OCO2)C1CCCN(S(=O)(=O)Cc2ccccc2)C1 (configuration not stated)	2.35	-16.0	-1.2	-1.3	10.6	-0.2	0.0824*
